Results as given in PubChem BioAssay AID463173 (ICCB-Longwood Screening Facility, Harvard Medical School, 2010).
In all, about 52,000 compounds went through this assay and about 4,300 (8.3%) were called active. No stated cut-off is given here; in the data, active means survival mostly below about 52% (no sharp cut-off); inactive means mostly above about 56%. For the sample, actives were picked, then their nearest neighbours and some compounds at random.

Each molecule was assayed on DeltatarO mutant (assay: S. aureus survival, RN4220 and DeltatarO strains – OD600, teichoic acid synthesis inhibitors, primary screen (AID 463173)). Settings: S. aureus RN4220 wild type/DeltatarO growth, OD600, 18 h, stronger effect = lower value, screened at 18.75 µg/mL (by protocol).

| SMILES | survival |
| --- | --- |
| CCN(CC)c1cc(C)c2cc(NC(=O)/C=C/c3ccccc3Cl)ccc2n1 | 53% (inactive) |
| CCCSc1ncc(Cl)c(C(=O)NCc2ccc(OC)cc2)n1 | 52% (inactive) |
| COc1ccc(NC(=O)CSc2nnc(-c3nonc3NC(C)=O)n2-c2ccccc2)cc1 | 60% (active) |
| O=C(Nc1nnc(S(=O)(=O)N2CCOCC2)s1)c1ccccc1F | 86% (inactive) |
| Cc1cc(C)cc(OCCCn2c(-c3ccc(Cl)cc3)nc3ccccc3c2=O)c1 | 58% (inactive) |
| CCCCCN1C(C(=O)c2ccccc2)=C(NC(=O)c2ccc(OC)cc2)c2ccccc2S1(=O)=O | 57% (inactive) |
| COC(=O)c1cc(NC(=O)Cn2nc(-c3ccc(C)c(C)c3)ccc2=O)cc(C(=O)OC)c1 | 65% (inactive) |
| Cc1cc(C)cc(NC(=O)C(C)N2Cc3ccccc3C2=O)c1 (centres undefined) | 91% (inactive) |
| Cc1cccc(N2CCN(C(=O)c3cnn(-c4cccc(Cl)c4C)c3C3CCNCC3)CC2)c1C | 80% (inactive) |
| CCS(=O)(=O)Nc1ccc2[nH]c(=O)[nH]c2c1 | 88% (inactive) |
| CCOC(=O)c1c(NC(=O)c2nc(S(C)(=O)=O)ncc2Cl)sc(C(C)=O)c1C | 6% (active) |
| CC(=O)Nc1ccc(NC(=O)CN(C)S(=O)(=O)c2ccc3c(c2)CCCC(=O)N3)cc1 | 84% (inactive) |
| Cc1ccc2nc(-c3ccc(Cl)c(NC(=O)c4cccc([N+](=O)[O-])c4C)c3)oc2c1 | 126% (inactive) |
| COc1ccc(NC(=O)c2ccc3c(c2)N(Cc2cccc(Cl)c2)C(=O)c2ccccc2S3=O)cc1Cl (centres undefined) | 112% (inactive) |
| CCOC(=O)c1c(C)[nH]c(CCC(=O)NCc2ccc(OC)c(OC)c2)c1C | 81% (inactive) |
| CCc1cccc(C)c1Nc1c(-c2cccc(O)c2)nc2sccn12 | 105% (inactive) |
| Cc1ccc(NCc2nnc(SCc3cc(C)ccc3C)o2)c(C)c1 | 91% (inactive) |
| CCOc1ccccc1NC(=O)Cn1c(=O)ccc2cc(S(=O)(=O)N3CCC(C)CC3)ccc21 | 55% (inactive) |
| COc1ccc(-n2ccnc(NCCc3ccccc3)c2=O)cc1OC | 102% (inactive) |
| CC(=O)c1ccc(NC(=O)c2cc(-c3ccc4c(c3)OCO4)on2)cc1 | 67% (inactive) |

| SMILES | survival |
| --- | --- |
| O=C(c1cc2ccccc2oc1=O)N(Cc1ccc2c(c1)OCO2)CC1CCCO1 (centres undefined) | 42% (active) |
| CCc1ccc(NC(=O)Cn2c(=O)n(-c3ccccc3)c(=O)c3ccc(C(=O)NCc4ccc5c(c4)OCO5)cc32)cc1 | 112% (inactive) |
| Fc1ccc(-c2cn3cc(Cc4ccccc4Cl)sc3n2)cc1 | 42% (active) |
| CN1CCN(C(=O)C(=O)Nc2c3c(nn2-c2ccc(F)cc2)CSC3)CC1 | 72% (inactive) |
| CCOc1cc(Cn2c(-c3ccc(O)c(OCC)c3)nc3ccccc32)ccc1O | 73% (inactive) |
| COc1ccc(Cc2nc3ccc(C(=O)NCCc4ccc(Cl)cc4)cc3o2)cc1 | 75% (inactive) |
| COc1ccc(CCNC(=O)CCCn2c(=O)c3ccccc3n(Cc3ccccc3C)c2=O)cc1OC | 85% (inactive) |
| Cc1nc(N2CCCC2)c2c(C(=O)Nc3cccc(Cl)c3)c(C)oc2n1 | 20% (active) |
| CC(C)C(=O)N1CCC(CN=CC2=C(O)CC(C)(C)CC2=O)CC1 | 52% (active) |
| CC(C)c1ccc(NS(=O)(=O)c2ccc3[nH]cc(C(=O)NC4CCCC4)c(=O)c3c2)cc1 | 4% (active) |
| CN(C)S(=O)(=O)c1ccc(S(=O)(=O)N(CC(=O)Nc2ccccc2)C2CC2)cc1 | 94% (inactive) |
| Cc1cc(Nc2cccc(F)c2)n2nc(-c3ccco3)nc2n1 | 89% (inactive) |
| O=C(NCc1nc(-c2ccccc2)no1)c1ccco1 | 68% (inactive) |
| CC1(C)Oc2ccc(C(=O)Nc3ccccc3)cc2N(CC(=O)N2CCCC2)C1=O | 103% (inactive) |
| CCCN1C(=O)c2[nH]nc(-c3ccc(F)cc3)c2C1c1ccc(O)c(OCC)c1 (centres undefined) | 51% (inactive) |
| COC(=O)c1ccc(NC(=O)CC2C(=O)N(c3ccccc3)C(=O)N2Cc2ccc(F)cc2)cc1 (centres undefined) | 55% (inactive) |
| Cc1ccc(N2C(=O)c3n[nH]c(C)c3C2c2ccc(Cl)cc2)cc1 (centres undefined) | 6% (active) |
| COC(=O)c1ccc(C2c3c(oc4ccccc4c3=O)C(=O)N2c2nc(C)c(C(=O)OC)s2)cc1 (centres undefined) | 71% (inactive) |
| COc1ccccc1NC(=O)C1=C(C)Nc2nc(SCc3cc(C)ccc3C)nn2C1c1ccccc1 (centres undefined) | 116% (inactive) |
| C=CCN1C(=O)C2C(C(=O)NC3CCCCC3C)C3(C)C=CC2(O3)C1C(=O)NC(C)(C)C (centres undefined) | 65% (inactive) |

| SMILES | survival |
| --- | --- |
| CC(C)c1ccc(OCC(O)CN2CCN(c3ccc(F)cc3)CC2)cc1 (centres undefined) | 56% (inactive) |
| NC(=O)c1cc(S(=O)(=O)NCC2CCC(C(=O)Nc3ccc(Cl)cc3)CC2)cs1 (centres undefined) | 66% (inactive) |
| COc1ccc(-n2c(SCc3nc(-c4ccc(C)cc4)no3)nnc2-c2ccncc2)cc1 | 57% (inactive) |
| Cc1ccc2c(c1)c1c(c(=O)n(Cc3ccccc3)c(=O)n1Cc1cccc(F)c1)n2C | 89% (inactive) |
| COc1ccc(NC(=O)c2c(C)oc3ccc(O)c(CN4CCCC(C)C4)c23)cc1Cl (centres undefined) | 52% (active) |
| CC1=Nc2cc(C(=O)NCCc3ccc(Cl)cc3)ccc2Sc2ccc(C)cc21 | 56% (inactive) |
| O=c1c2ccccc2nc2sc(Nc3cccc(C(F)(F)F)c3)nn12 | 86% (inactive) |
| CCOC(=O)c1c(NC(=O)COc2ccc(Cl)cc2C)sc2c1CCCCC2 | 75% (inactive) |
| CCOC(=O)c1c(NC(=O)Cc2coc3cc(C)ccc23)sc2c1CCCC2 | 95% (inactive) |
| COc1ccc(S(=O)(=O)N2CCC(c3ccncc3)CC2)cc1Cl | 124% (inactive) |
| COCCCNC(=O)c1nn(-c2ccc(C)cc2)nc1CO | 82% (inactive) |
| Cn1nc(C(=O)NCc2cccc(Cl)c2)c2c1-c1ccccc1SC2 | 74% (inactive) |
| Cc1cc(C(=O)NCc2ccccc2)c2c(C)nn(-c3cccc(F)c3)c2n1 | 55% (inactive) |
| O=C(NC1CCCC1)c1ccc(CSc2nc3cccnc3n2Cc2ccc(F)cc2)cc1 | 63% (inactive) |
| COCCCNC(=O)CCC(=O)N1Cc2ccccc2Oc2ncccc21 | 84% (inactive) |
| O=S1(=O)c2ccccc2N(Cc2ccccc2F)c2ccccc21 | 92% (inactive) |
| COc1ccc(-c2ccc(CCC(=O)O)n2-c2ccccc2O)cc1 | 124% (inactive) |
| Cc1nc(-c2ccc(F)cc2)sc1CCNC(=O)Cc1ccc(F)cc1 | 81% (inactive) |
| CCOC(=O)c1cnc2ccccc2c1Nc1ccc(N2CCOCC2)cc1 | 63% (inactive) |
